In the library only some 19% were active in any assay of this set; here they are far more common.
TDP1 cell noCPT – qHTS for Inhibitors of human tyrosyl-DNA phosphodiesterase 1 (TDP1): qHTS in cells in absence of CPT | Potency, µM (doses to about 46.2 µM), without a hit: top-dose activity change, negative = growth inhibition, usual class: inhibitors | AID 686978, 2013 | actives 15% (n = 420,000) | DT40 Tdp1-/- hTDP1 cells, no CPT, ATP luminescence, 48 h; further: potency means the concentration at half of the fitted maximal effect; nearly all actives have a fitted effect of over 55% in size
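Chicken DT40 Tdp1-/- cells stably complemented with human TDP1 were seeded at 400 cells/well with DMSO in place of 20 nM camptothecin. After compound pinning, cells grew at least 48 hr at 37 °C; viability read by CellTiter-Glo luminescence.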
HT1080-NT tox – kills 2HG-producing HT-1080-NT fibrosarcoma cells | HT-1080-NT fibrosarcoma viability, CellTiter-Glo ATP luminescence, 48 h | Potency, µM (doses to about 46.1 µM), without a hit: at the top dose activity, negative = less viability, hits mostly cytotoxic | actives 1.6% (n = 360,000) | AID 686970;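 further: NT is the 2HG producing partner of a matched IDH1 knockdown line; potency means the concentration at half of the fitted maximal effect; 0% = DMSO-treated cells and -100% = media-only wells without cells; nearly all actives have a fitted effect of over 55% in size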
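Luminescent CellTiter-Glo readout after 48 hours of compound exposure at 37 degrees C defined viability of HT-1080-NT cells. Activity was normalized to DMSO wells and cell-free media wells; concentration-response curves were fitted and assigned curve classes.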
TDP1 cell CPT – growth inhibition of DT40 Tdp1-/-;hTDP1 cells with camptothecin (screen for TDP1 inhibitors); chicken DT40 Tdp1-/-;hTDP1 cells + 20 nM CPT, ATP luminescence, 48 h; AID 686979; actives 12% (n = 420,000); Potency, µM (highest dose often 46.2 µM), for inactives: at the top dose activity change, negative = growth inhibition, hits mostly inhibitors; further: potency means the concentration at half of the fitted maximal effect; nearly all actives have a fitted effect of over 55% in size
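Chicken DT40 Tdp1-/- cells stably complemented with human TDP1 were seeded at 400 cells/well in medium containing 20 nM camptothecin, exposed to pin-transferred compounds, and grown at 37 °C for at least 48 hr. Viability was read as ATP luminescence.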
HT1080 IDH1KD tx – HT-1080 IDH1 knockdown cell toxicity (counter line); HT-1080 IDH1 knockdown viability, ATP luminescence, 48 h; Potency, µM (doses to about 46.1 µM), inactives show at the highest dose activity, negative = toxicity, hits mostly cytotoxic; actives 2% (n = 360,000); AID 686971;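 further: potency means the concentration at half of the fitted maximal effect; 0% = DMSO wells and -100% = cell-free medium wells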
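IDH1KD HT-1080 cells, 750/well, RPMI + 5% FBS; compound pinned after 2 h settling; 48 h, 37 °C; CellTiter-Glo luminescence; % activity normalised to DMSO and no-cell wells; curves fitted, classed by r2 and efficacy.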
uPA surface inh – inhibitors of cell surface uPA generation; Potency, µM (titrated, usually from 38.3 µM), without a hit: at the highest dose activity change, negative = inhibition, most hits filed as inhibitors; cell surface uPA generation assay, qHTS; AID 540303; actives 0.31% (n = 330,000); active means well fitted inhibition curve with a large enough effect; inconclusive means small, poorly fitted or top-dose-only effect; inactive means no such curve, though single readings can be large or run the other way; tested in mouse RAW 264.7 cells; further: potency means the concentration at half of the fitted maximal effect; nearly all actives have a fitted effect of over 55% in size
IL1B secr inh – inflammasome signaling inhibition, IL-1 beta readout. AID 743279. actives 4.7% (n = 360,000). activity change, % at 57.5 µM. THP-1 LPS/ATP IL-1B secretion, AlphaLISA, 16 h; stronger effect = lower value; in the data active means activity change below about -50%; inconclusive means mostly about -30% to -49%
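THP-1 cells pretreated 1 hr with compounds (up to 57.5 uM final), then stimulated with LPS (250 ng/mL final) plus ATP (1.25 mM final); secreted IL-1B measured by AlphaLISA after 16 hr, decreased signal indicating inhibition.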
An asterisk follows results filed as active; u = inconclusive; x = no result shown; ! = a repeat was not active. Unless noted, the call rests on the fitted dose curve; in most records, active means well fitted curve in the direction sought with a large enough effect; inconclusive means small, poorly fitted or top-dose-only effect, or another doubt; inactive means no such curve, though single readings can be large; an effect the other way counts as inactive or inconclusive. Unless noted, on the % scale 0 is the no-effect control and ±100 the full control effect.

SMILES	TDP1 cell noCPT	HT1080-NT tox	TDP1 cell CPT	HT1080 IDH1KD tx	uPA surface inh	IL1B secr inh
CCNC(=O)C1CCCN(C(=O)Cc2cccs2)CC1 (configuration not stated)	-2%	20%	13%	18%	x	31
CC(=O)Nc1ccc(-c2ccnc3c2CC(C(=O)NCc2ccco2)O3)cc1 (configuration not stated)	0.0065µM*	u	0.18µM*	u	x	40
CCOc1ccc2nc(NC(=O)CN3C(=O)C4CCCCC4C3=O)sc2c1 (configuration not stated)	-28%	-4%	-17%	-15%	-12%	-8
COc1cc(/C=C/C(=O)c2ccc(C)c([N+](=O)[O-])c2)cc(OC)c1O	15µM*	u	16µM*	u	-8%	u
Cn1cc(S(=O)(=O)N2CCCCCC2)cc1C(=O)N1CCN(c2cccc(Cl)c2)CC1	u	x	15µM*	x	x	x
C=CCNc1nc(NCCOc2ccccc2Cl)c2sc(-c3ccccc3)cc2n1	15µM*	18µM*	15µM*	u	x	-111*
Cc1ccccc1Nc1nc(N)nc(CCl)n1	23µM*	1.2µM*	21µM*	15µM*	-9%	-94*
OCCN(CCO)c1nc(-c2ccccc2)nc2c1oc1ccccc12	u	2%	16µM*	2%	2%	-25
CCOc1cc(C(c2c(C)[nH][nH]c2=O)c2c(C)[nH][nH]c2=O)cc(Br)c1OC	2%	15%	-4%	4%	-7%	u
COc1ccccc1-c1cc(-c2ccccc2)nc(SCC(=O)O)c1C#N	1%	-8%	u	-1%	u	30
O=C1NC[C@@H](CCCCN2C[C@H](Cc3ccccc3)N(CCc3ccc(O)cc3)C(=O)C2=O)N(Cc2ccccc2)C1=O	4%	0%	-7%	1%	x	12
Cc1ccccc1Oc1cc(NC(=O)CCCn2nc(C)c([N+](=O)[O-])c2C)cc([N+](=O)[O-])c1	u	-2%	u	-11%	-6%	-56*
Cc1ccc(C)c(C(=O)Cn2c(NCCO)nc3ccccc32)c1	-4%	1%	u	2%	-14%	-2
CCOc1cc(C(=O)NCCc2csc3nc(-c4ccccc4F)nn23)cc(OCC)c1OCC	u	x	23µM*	x	x	x
O=C(Cn1c2ncccc2c(=O)n1-c1ccccc1)Nc1ccc(F)c(F)c1	-14%	x	-11%	x	x	x
CC1CCN(C(=O)CSc2nc(C3CC3)nc3ccccc23)CC1	u	-13%	u	-17%	-7%	u

Bioassay records: PubChem BioAssay, National Center for Advancing Translational Sciences (NCATS)
